Consider 92 compounds from PubChem BioAssay AID1851 (National Center for Advancing Translational Sciences (NCATS), 2009).

Hit rate of the full screen: of about 16,000 compounds, about 4,000 (25%) were called active. Another 26% or so got no clear call; they are omitted. Not all results are given here. A number with no mark means an inactive call. Calls follow the shape of the dose curve; as a rule, active = well fitted curve in the direction sought with a large enough effect; inconclusive = small, poorly fitted or top-dose-only effect, or effect the other way; inactive = no such curve, though single readings can be large or run the other way.
% is scaled to controls: 0 for no effect and ±100 for the full control effect.

For this assay, the target named is Cytochrome P450 2C9 (Homo sapiens) (UniProt P11712). The assay can be described thus: Cytochrome panel assay with activity outcomes. Conditions: recombinant CYP, pro-luciferin dealkylation, luminescence, p450-cyp2c9; series mostly up to 57.1 µM; activity, negative = inhibition: at the top concentration.
Cytochrome P450 2C9 (Homo sapiens), sequence (P11712 whole entry, looked up): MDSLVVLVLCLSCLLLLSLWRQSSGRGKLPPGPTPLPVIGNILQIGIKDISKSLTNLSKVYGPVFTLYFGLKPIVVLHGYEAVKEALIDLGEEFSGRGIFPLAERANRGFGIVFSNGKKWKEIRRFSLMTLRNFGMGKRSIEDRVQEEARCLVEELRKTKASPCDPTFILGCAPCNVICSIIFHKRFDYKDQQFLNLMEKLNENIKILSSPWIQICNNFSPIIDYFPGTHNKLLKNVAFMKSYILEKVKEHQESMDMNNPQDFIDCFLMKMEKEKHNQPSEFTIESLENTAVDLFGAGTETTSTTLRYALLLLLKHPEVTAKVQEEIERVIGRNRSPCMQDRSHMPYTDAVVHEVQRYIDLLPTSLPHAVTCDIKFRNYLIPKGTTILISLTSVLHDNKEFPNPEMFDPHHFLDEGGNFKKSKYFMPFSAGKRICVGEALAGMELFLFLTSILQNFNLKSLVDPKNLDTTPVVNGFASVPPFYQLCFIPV
For the compound `Cc1cc(C)n2c(SCC(=O)N(C)C3CCS(=O)(=O)C3)nnc2n1` (configuration not stated), the “activity, negative = inhibition” value was -6.22%.

As to `COc1ccccc1CN1CCC2(CC1)CCN(C(=O)c1c(C)noc1C)CC2`, the “activity, negative = inhibition” value is -3.96%.

As a reminder, the AC50 is the midpoint of the concentration-response curve, whichever way the signal moves. For the compound `CCCCNC(=O)NC1C(NC(=O)NCCCC)N(C)C(=O)N1C` (configuration not stated), the “activity, negative = inhibition” value was -17%.

For the compound `Clc1ccc([C@H](Cn2ccnc2)OCc2csc3c(Cl)cccc23)c(Cl)c1`, the AC50 was 0.316 µM (active).

With `CC12CC[C@@H]3c4ccc(OP(=O)(O)O)cc4CCC3C1CCC2=O` (some centres not stated), the activity, negative = inhibition is 15.4% [at 11.4 µM].

Take `Cc1ccc(C)c(S(=O)(=O)N2CCC(c3nc4c(nnn4Cc4ccc(F)cc4)c(=O)[nH]3)CC2)c1`: the AC50 was 1.58 µM (active).

For `CC(C)n1c(O)c(/C=C2\C=Nc3ccccc32)sc1=Nc1ccccc1`, the AC50 was 2.51 µM (active).

Turning to `Cn1cccc1C(=O)N1CCC2(CC1)CCN(c1ncccn1)CC2`, the “activity, negative = inhibition” value was 5.06%.

On to `Clc1ccc(-c2nnc(-c3cccc4ccccc34)o2)cc1Cl`, for which the “activity, negative = inhibition” value is 24% [at 11.4 µM].

In the case of `Cc1ccc(C)c(-c2cc(C(=O)Nc3sc(C)c(C)c3C(N)=O)c3ccccc3n2)c1`, the AC50 was 0.794 µM (active).

Consider `CN(C)CCOC(=O)c1ccc(N)cc1`, for which the “activity, negative = inhibition” value was -8.18% [at 11.4 µM].

For `Clc1ccc2c(c1)C1=C(C(c3ccncc3)O2)C(c2ccc(Br)cc2)n2ncnc2N1` (configuration not stated), the AC50 was 1.41 µM (active).

Take `O=C(c1cccc(F)c1)N1CCC2(CCCN(Cc3ccccc3)C2)CC1`: the “activity, negative = inhibition” value is 12.2%.

On to `CC(=O)Nc1c(S(=O)(=O)c2ccccc2)c2nc3ccccc3nc2n1Cc1ccccc1`, for which the AC50 was 8.91 µM (active).

With `COc1cccc(Cn2c(=O)c(CCc3ccccc3)nc3cnc(OC)nc32)c1`, the AC50 is 6.31 µM (active).

For the compound `S=C1N[C@H](c2ccccc2)N[C@H](c2ccccc2)S1`, the AC50 is 2 µM (active).

As to `COc1ccc(-n2c(=O)c(C)nc3cnc(N4CCNCC4)nc32)cc1`, the “activity, negative = inhibition” value is 9.08%.

In the case of `C[C@@H]1CCCN(CP(=O)(c2ccccc2)c2ccccc2)C1`, the activity, negative = inhibition is -15.6% [at 11.4 µM].

Take `CCC(=O)NC(=S)Nc1ccc(NC(=O)COc2ccc(Cl)cc2Cl)cc1`: the “activity, negative = inhibition” value is -19%.

Turning to `NS(=O)(=O)Cc1noc2ccccc12`, the “activity, negative = inhibition” value is 8.47%.

Take `Cc1cccc(OCCn2c(S(=O)(=O)O)nc3ccccc32)c1`: the AC50 is 5.62 µM (active).

On to `C=CCNC(=O)c1ccc(-c2nc(-c3ccc(Cl)c(Cl)c3)cs2)cc1`, for which the “activity, negative = inhibition” value was -18.2%.

Take `COCCNc1ncnc2ccc(-c3ccc(C(=O)N(C)C)cc3)cc12`: the activity, negative = inhibition was -1.35% [at 2.29 µM].

Turning to `O=c1[nH]cc(CS(=O)(=O)Cc2c[nH]c(=O)[nH]c2=O)c(=O)[nH]1`, the activity, negative = inhibition was -2.59% [at 11.4 µM].

`CC1(CCC#N)N=C(SCCC#N)N(c2ccccc2)C1=O` (configuration not stated): the “activity, negative = inhibition” value is -16.7%.

On to `NCCc1ccn[nH]1`, for which the “activity, negative = inhibition” value was 9.32% [at 25.6 µM].

`COc1ccc(/C=C2\OC(=O)c3c(OC)cccc32)cc1OC`: the “activity, negative = inhibition” value was -28.5%.

In the case of `Cc1ccc(-n2nc(C)c3c2OC(N)=C(C#N)C3c2ccco2)cc1` (configuration not stated), the AC50 is 6.31 µM (active).

With `CCOC(=O)N1CCC(NC(=O)CSCc2cnn(-c3ccccc3)c2-n2cccc2)CC1`, the AC50 was 4.47 µM (active).

As to `COc1ccccc1CNc1ccnc(-c2ccc(C(=O)N(C)C)cc2)n1`, the activity, negative = inhibition was -10.3% [at 2.29 µM].

For the compound `CCN1C(=O)c2cccc3c(NC(=O)c4cccc(N5C(=O)CCC5=O)c4)ccc1c23`, the “activity, negative = inhibition” value is -16.7%.

Regarding `CCCCC(=O)OCc1cn(-c2ccc(Cl)cc2)nn1`, the AC50 was 17.8 µM (active).

Turning to `C[C@]1(c2ccccc2)OC(C(=O)O)=CC1=O`, the “activity, negative = inhibition” value was 8.89%.

Consider `N#CCCn1c(=O)c(-c2ccccc2)nc2cnc(OCc3ccccc3)nc21`, for which the AC50 is 12.6 µM (active).

Turning to `COc1ccc(CNc2ncncc2-c2ccccc2C(F)(F)F)c(OC)c1`, the activity, negative = inhibition is -25.4% [at 2.29 µM].

With `CCCC1(C(=O)OC)C=C2C(=C(C)C(=O)C2C)CN1` (configuration not stated), the “activity, negative = inhibition” value was -6.7%.

Regarding `Cn1c(CNS(=O)(=O)c2ccc(Cl)cc2)n[nH]c1=S`, the “activity, negative = inhibition” value is -14.4%.

Turning to `O=c1c(-c2ccc(F)cc2)nc2cncnc2n1C1CC1`, the “activity, negative = inhibition” value is 8.93%.

Consider `O=C(Nc1cccc(F)c1)Nc1ccccn1`, for which the AC50 was 25.1 µM (active).

In the case of `Nc1c(S(N)(=O)=O)cc(S(N)(=O)=O)cc1S(N)(=O)=O`, the activity, negative = inhibition was -3.4% [at 11.4 µM].

With `CCC(c1nnnn1CC1CCCO1)N(CCN1CCOCC1)Cc1cc2cc(C)ccc2[nH]c1=O` (configuration not stated), the “activity, negative = inhibition” value is -10%.

`Cc1c(C(=O)NN2CCOCC2)nn(-c2ccc(Cl)cc2Cl)c1-c1ccc(I)cc1`: the AC50 is 6.31 µM (active).

Consider `O=c1c(-c2ccccc2)nc2cnc(N3CCOCC3)nc2n1-c1ccccc1`, for which the “activity, negative = inhibition” value was -26%.

As to `O=C(O)C1CCCCC1C(=O)Nc1cc(Cl)ccc1Cl` (configuration not stated), the “activity, negative = inhibition” value was -16%.

Turning to `Cc1ccc(-c2c3c(nc4sc(C(N)=O)c(N)c24)CCC3)cc1`, the AC50 is 8.91 µM (active).

For `CCCS(=O)(=O)N1CCN(CC2CC=CCC2)CC1` (configuration not stated), the “activity, negative = inhibition” value is -43.6%.

As to `COC(=O)N1CCC2(CCCN(Cc3nccs3)C2)CC1`, the “activity, negative = inhibition” value was -13.7%.

Regarding `CC(=O)N(/N=C1\Sc2ccccc2C1=O)c1ccccc1C`, the AC50 is 14.1 µM (active).

Turning to `Cc1oc(-c2ccccc2F)nc1CS(=O)(=O)CC(=O)NCCCN(C)C1CCCCC1`, the “activity, negative = inhibition” value was -21.4%.

With `CC[C@H](C)[C@@H]1O[C@]2(CC[C@@H]1C)C[C@H]1C[C@H](CC=C(C)[C@@H](O[C@H]3C[C@H](OC)[C@H](O[C@H]4C[C@H](OC)[C@H](O)[C@H](C)O4)[C@H](C)O3)[C@@H](C)C=CC=C3CO[C@@H]4[C@@H](O)C(C)=C[C@H](C(=O)O1)[C@@]34O)O2`, the “activity, negative = inhibition” value was -17.5%.

For the compound `CS(=O)(=O)Nc1cccc(-c2cncnc2-n2ccnc2)c1`, the activity, negative = inhibition was 10.1% [at 2.29 µM].

As to `C=C(CC1([C@@H](NP(=O)(c2ccccc2)c2ccccc2)[C@H]2C[C@@H]2CCCC)CC1)c1ccccc1`, the AC50 was 10 µM (active).

On to `CC(C)Cn1cnc2c(Sc3c([N+](=O)[O-])ncn3C)nc(N)nc21`, for which the activity, negative = inhibition was 29.4% [at 11.4 µM].

Take `COc1ccc(/C=C/C(=O)c2ccoc2)cc1`: the AC50 was 28.2 µM (active).

As to `O=C(NCc1ccccc1)C(c1ccc(F)cc1)N(Cc1ccco1)C(=O)c1ccccn1` (configuration not stated), the AC50 was 15.8 µM (active).

On to `C/C(=N\NC(=O)c1ccc(Cl)cc1)c1cccc(NC(=O)C(C)C)c1`, for which the “activity, negative = inhibition” value was -11.6%.

Take `Cc1cc(=O)oc2cc(O)c(CN(C)CC(=O)O)cc12`: the activity, negative = inhibition was -0.896% [at 11.4 µM].

As to `N#C/C(=C\c1cc(Cl)cc(Cl)c1O)C(=O)NC1CCCCC1`, the AC50 is 12.6 µM (active).

As for `C[C@H](Nc1ncnc2sc3c(c12)CCC3)C(=O)O`, the “activity, negative = inhibition” value was -3.13%.

For the compound `Cc1ccc(NC(=O)N/C=C/c2ccco2)cc1C`, the AC50 was 15.8 µM (active).

As to `CN(C)CCN1C(=O)C(O)=C(C(=O)c2cc3ccccc3o2)C1c1cccc(Br)c1` (configuration not stated), the “activity, negative = inhibition” value was -9%.

Take `COc1ccc(CCN2CC34C=CC(O3)C(C(=O)NCc3ccccc3)C4C2=O)cc1OC` (configuration not stated): the “activity, negative = inhibition” value is -25.5%.

Regarding `COCC(=O)N1CCC[C@@]2(CCN(c3ncccn3)C2)C1`, the “activity, negative = inhibition” value is -23%.

Consider `Cc1cc(C2CCCCC2)n(O)c(=O)c1`, for which the activity, negative = inhibition was -14.9% [at 25.6 µM].

Regarding `O[C@@H](c1cc([C@@]23C[C@H]4CC[C@@H]2C[C@H](C4)C3)nc2c(Cl)cc(Cl)cc12)[C@@H]1CCCCN1`, the activity, negative = inhibition was -4.65% [at 11.4 µM].

As to `COc1ccc(/C=C(/C(=O)Nc2ccccc2C(=O)NC(C)C)c2ccccc2)cc1`, the AC50 is 10 µM (active).

For the compound `COc1cc2ccc(=O)oc2cc1O`, the activity, negative = inhibition was -27.8% [at 25.6 µM].

`O=C(COc1ccccc1)Nc1cc(C(F)(F)F)ccc1N1CCCC1`: the AC50 was 14.1 µM (active).

On to `Cn1c(C(=O)Nc2ccccc2)cc2sccc21`, for which the AC50 is 20 µM (active).

`COc1ccc(C(=O)Oc2cc(/C=N/NS(=O)(=O)c3ccc(C)cc3)ccc2OC)cc1`: the AC50 was 2.24 µM (active).

With `N#Cc1ccccc1-c1ccc2ncnc(NC3CC3)c2c1`, the activity, negative = inhibition was -9.89% [at 2.29 µM].

Consider `Cc1ccc(Nc2ccc(-n3ccnc3)nn2)cc1C`, for which the AC50 was 0.0794 µM (active).

For the compound `Cc1cc(C)c(C#N)c(Oc2ccccc2)n1`, the “activity, negative = inhibition” value was -26.3%.

On to `CC1CN(C(=O)COc2ncnc3ccccc23)CC(C)O1` (configuration not stated), for which the “activity, negative = inhibition” value was -10.4%.

As to `COc1ccc(C)cc1NC(=O)CSc1nnc(-c2ccc(OC)c(OC)c2)n1N`, the “activity, negative = inhibition” value is -24.7%.

On to `CCCCC(C=O)NC(=O)C(CC(C)C)NC(=O)OCc1ccccc1` (configuration not stated), for which the “activity, negative = inhibition” value is -10.4%.

`CCN(CC)S(=O)(=O)c1ccc(C(=O)Nc2ncn(Cc3ccccc3)n2)cc1`: the AC50 is 11.2 µM (active).

In the case of `O=C(c1ccco1)N1CCC[C@@]2(CCN(Cc3ccccc3)C2)C1`, the “activity, negative = inhibition” value was 2.14%.

`CCCSc1nnc2n(N)c(=O)c3ccccc3n12`: the “activity, negative = inhibition” value is -23.6%.

As to `Nc1ccc(S(=O)(=O)NCc2nccs2)cc1`, the activity, negative = inhibition was -21.4% [at 11.4 µM].

With `CS(=O)(=O)N1CCC2(CCN(c3ccncc3)CC2)CC1`, the “activity, negative = inhibition” value is -22.8%.

As for `Cc1cc(C)n(CCCNCC(O)c2ccccc2)n1` (configuration not stated), the “activity, negative = inhibition” value was -11.4%.

Take `O=C(NCc1ccccc1Cl)c1cnccn1`: the “activity, negative = inhibition” value was -20.1%.

Regarding `CC(=O)N1CCC2(CCN(Cc3ccccc3)CC2)CC1`, the “activity, negative = inhibition” value is -0.802%.

As for `COc1ccc(Nc2ncc(C(=O)N3CCN(c4ccc(F)cc4)CC3)c3ccccc23)cc1`, the AC50 is 2.24 µM (active).

Take `O=C(CCN1CCc2ccccc2C1)Nc1ccc(F)cc1`: the “activity, negative = inhibition” value was -17.2%.

In the case of `O=C(O)c1ccc(NS(=O)(=O)Cc2ccccc2)cc1`, the activity, negative = inhibition is -7.98% [at 11.4 µM].

In the case of `Cc1cc([N+](=O)[O-])nn1CC(=O)NNC(=S)Nc1ccc(F)cc1`, the “activity, negative = inhibition” value was -30%.

`O=C(O)C[C@H](S)C(=O)O`: the activity, negative = inhibition was 10.9% [at 11.4 µM].

With `O=C(CSc1nnc(-c2ccncc2)n1Cc1ccccc1)Nc1nccs1`, the AC50 is 10 µM (active).

For the compound `N#Cc1ccc(CN2CC3(CCN(C(=O)c4cccc(F)c4)CC3)C2)cc1`, the “activity, negative = inhibition” value is 2.69%.

In the case of `CC(=O)OC[C@@H]1O[C@@H](O/N=C2/C[C@@H](O)[C@@H](O)[C@@H]3[C@@H]4C(=O)N(C[C@@H]5CCCO5)C(=O)[C@H]4CC[C@@H]23)[C@H](OC(C)=O)[C@H](OC(C)=O)[C@@H]1OC(C)=O`, the “activity, negative = inhibition” value was -5.55% [at 11.4 µM].
